# Measurements taken from PubChem BioAssay (NCI).
# This is part of a sample that, as a whole, favours compounds with a hit. Of some 79,000 tested, about 15% had one in any assay. The source made the active and inactive calls. No stated cut-off is given here; in the data, active means growth inhibition above about 70%; inactive means the rest.
# Experiment: NCI Yeast Anticancer Drug Screen. Data for the bub3 strain (AID 167)
# Settings: S. cerevisiae bub3 mutant strain, at 50.0 µM, active compounds read high
# Method in brief: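 Readout: yeast growth inhibition, expressed relative to vehicle-only wells. The test organism is a mutant strain from a panel with lesions in DNA repair or checkpoint genes.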
row,SMILES,growth inhibition
1,N#CCCOc1ccccc1,-30.6% (inactive)
2,O=C1c2ccccc2-c2c1c1ccccc1c(=O)n2-c1cccnc1,6% (inactive)
3,C/C(O)=C/c1nc2sc(C)c(C)c2c(=O)s1,15.2% (inactive)
4,Clc1ccc(C2NN=C3c4ccccc4OCC32)cc1 (stereo unspecified),1.3% (inactive)
5,Cc1nnc(SCC2=C(C(=O)O)N3C(=O)C(NC(=O)Cn4cnnn4)C3SC2)s1 (stereo unspecified),-1.9% (inactive)
6,COc1cc([C@H]2OC[C@@H]3C(c4cc(OC)c5c(c4)OCO5)OC[C@H]23)cc(OC)c1OC (stereo partly specified),-1.35% (inactive)
7,C=CCn1c2c(c3ccccc3c1=O)C(=O)c1ccccc1-2,-8.5% (inactive)
8,COC(=O)/C(=N\NC(=S)NN)C(C(=O)OC)C(=O)C(=O)Nc1cccc(C(F)(F)F)c1 (stereo unspecified),-9.25% (inactive)
9,C[C@]12CC[C@@H]3c4ccc(OS(N)(=O)=O)cc4CC[C@H]3[C@@H]1CCC2=O,5.6% (inactive)
10,CC(C)CCCC(C)[C@H]1CC[C@H]2[C@@H]3CC[C@H]4C[C@@H](CCC=C(c5cc(Cl)c(O)c(C(=O)O)c5)c5cc(Cl)c(O)c(C(=O)O)c5)CC[C@]4(C)[C@H]3CC[C@]12C (stereo partly specified) (tested in a mixture with another compound),10.7% (inactive)
11,COc1cc(-c2nc(SC)nc3c2CCc2ccccc2-3)cc(OC)c1OC,4.35% (inactive)
